Laboratory results reported in PubChem BioAssay (Tox21).
“And” between values parts separate entries of the source, which are not always exact repeats. Equal entries are not always repeated. The source holds several records for some structures; these can differ, active in one and inactive in another. The source made the active and inactive calls. Entries that show only a call come without a potency. Unless noted, calls follow the shape of the dose curve; as a rule, active = well fitted curve in the direction sought with a large enough effect in the repeat runs; inconclusive = weak or mixed curves; inactive = no such curve, though single readings can be large; an effect the other way counts as inactive or inconclusive.

Tests used:
[1] = qHTS assay to identify small molecule antagonists of the glucocorticoid receptor (GR) signaling pathway - cell viability counter screen (AID 720693); conditions: GR-bla HeLa viability, CellTiter-Glo luminescence, 18 h, with 5 nM dexamethasone present; series mostly up to 58.5 µM; also: nearly all actives have a fitted effect of over 55% in size; also: potency is read from the fitted curve at half-maximal effect
[2] = qHTS assay for identifying genotoxic compounds that show differential cytotoxicity against isogenic chicken DT40 cell lines with known DNA damage response pathways - wild type cell line (AID 743012); conditions: DT40 wild type chicken cells viability, CellTiter-Glo, 40 h; series mostly up to 68.4 µM; also: nearly all actives have a fitted effect of over 60% in size; also: potency is read from the fitted curve at half-maximal effect
In short: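 Quantitative HTS on parental DT40 cells: 40 h compound treatment at 37 C/5% CO2, with viability then determined by CellTiter-Glo luminescence. Values serve as the DNA repair-proficient reference for differential cytotoxicity.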

[3] = qHTS assay for identifying genotoxic compounds that show differential cytotoxicity against isogenic chicken DT40 cell lines with known DNA damage response pathways - Rev3 mutant cell line (AID 743014); conditions: chicken DT40 Rev3-/- viability, CellTiter-Glo, 40 h; series mostly up to 68.4 µM; also: nearly all actives have a fitted effect of over 55% in size; also: potency is read from the fitted curve at half-maximal effect
[4] = qHTS assay for identifying genotoxic compounds that show differential cytotoxicity against isogenic chicken DT40 cell lines with known DNA damage response pathways - Rad54/Ku70 mutant cell line (AID 743015); conditions: DT40 Rad54/Ku70 mutant viability, CellTiter-Glo, 40 h; series mostly up to 66.8 µM; also: nearly all actives have a fitted effect of over 60% in size; also: potency is read from the fitted curve at half-maximal effect
[5] = qHTS assay to identify small molecule antagonists of the androgen receptor (AR) signaling pathway - cell viability counter screen (AID 743033; also: nearly all actives have a fitted effect of over 45% in size; also: potency is read from the fitted curve at half-maximal effect); conditions: AR-bla HEK293 viability, CellTiter-Glo luminescence, 16 h; series mostly up to 58.5 µM
[6] = qHTS assay to identify small molecule antagonists of the androgen receptor (AR) signaling pathway using the MDA cell line - cell viability counter screen (AID 743041; also: nearly all actives have a fitted effect of over 45% in size; also: potency is read from the fitted curve at half-maximal effect); conditions: MDA-kb2 viability, CellTiter-Fluor, 16 h, cells co-treated with R1881 androgen agonist; series mostly up to 70.3 µM
In short: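 MDA-kb2 AR-luc human breast carcinoma cells (MMTV-luciferase, AR/GR responsive) were treated with compounds plus R1881 agonist for 16 h at 37 °C. Viability was read as CellTiter-Fluor fluorescence in the same wells as the reporter assay.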

[7] = qHTS assay to identify small molecule antagonists of the thyroid receptor (TR) signaling pathway - cell viability counter screen (AID 743064); conditions: GH3.TRE-Luc viability, CellTiter-Fluor, 24 h; series mostly up to 70.3 µM; also: nearly all actives have a fitted effect of over 50% in size; also: potency is read from the fitted curve at half-maximal effect
In short: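 Counter screen for cytotoxicity: compound plus T3 (1 nM final) on GH3.TRE-Luc cells, 23.5 h at 37 °C, then fluorescence viability readout with CellTiter-Fluor.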

[8] = qHTS assay to identify small molecule antagonists of the thyroid receptor (TR) signaling pathway (AID 743065); conditions: GH3.TRE-Luc, T3-stimulated luciferase inhibition, 23.5 h; series mostly up to 70.3 µM; also: nearly all actives have a fitted effect of over 55% in size; also: potency is read from the fitted curve at half-maximal effect
In short: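 GH3.TRE-Luc rat pituitary cells carrying two TR response elements driving luciferase were plated for 4 h, given compound plus 1 nM T3 (final), and incubated 23.5 h at 37 C. ONE-Glo luminescence measured reporter inhibition; CellTiter-Fluor fluorescence tracked cytotoxicity.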

[9] = test system: thyroid hormone receptor (rat, GH3 cells); test: qHTS assay to identify small molecule agonists of the thyroid receptor (TR) signaling pathway (AID 743066; calls by dose curve); conditions: GH3.TRE-Luc cells, TR agonist luciferase, 24 h; series mostly up to 83.9 µM
[10] = qHTS assay to identify small molecule antagonists of the estrogen receptor alpha (ER-alpha) signaling pathway - cell viability counter screen (AID 743074; calls by dose curve; also: nearly all actives have a fitted effect of over 45% in size; also: potency is read from the fitted curve at half-maximal effect); conditions: ERalpha-bla HEK293 viability, CellTiter-Glo luminescence, 18 h; series mostly up to 69.4 µM
[11] = qHTS assay to identify small molecule antagonists of the estrogen receptor alpha (ER-alpha) signaling pathway using the BG1 cell line - cell viability counter screen (AID 743081); conditions: BG1Luc4E2 viability, CellTiter-Fluor, 22 h; series mostly up to 70.3 µM;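 also: compound given together with 17beta-estradiol as the ER stimulus; nearly all actives have a fitted effect of over 45% in size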; also: potency is read from the fitted curve at half-maximal effect
[12] = target: Estrogen receptor (Homo sapiens) (UniProt P03372); test: qHTS assay to identify small molecule antagonists of the estrogen receptor alpha (ER-alpha) signaling pathway (AID 743069; active = well fitted curve in the direction sought with a large enough effect in the signal ratio in the repeat runs, not every such curve was filed as active; inconclusive = weak or mixed curves, or effect the other way; inactive = no such curve, though single readings can be large or run the other way; the % refers to the signal ratio); conditions: HEK293 ER-alpha-UAS-bla, beta-lactamase ratio, antagonist mode; series mostly up to 69.4 µM
In short: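 HEK293 cells stably carrying an ER-alpha-UAS-bla beta-lactamase reporter were pre-cultured overnight in 2% charcoal-stripped FBS medium. Test compounds in DMSO were added together with 17beta-estradiol for 18 hr at 37C. Read-out was fluorescence after 2 hr with LiveBLAzer B/G FRET substrate at room temperature.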

[13] = target: Estrogen receptor (Homo sapiens) (UniProt P03372); test: qHTS assay to identify small molecule agonists of the estrogen receptor alpha (ER-alpha) signaling pathway (AID 743075; calls by dose curve; also: potency is read from the fitted curve at half-maximal effect); conditions: HEK293 ER-alpha-UAS-bla, beta-lactamase FRET ratio, 18 h; series mostly up to 70.1 µM
[14] = qHTS assay to identify small molecule antagonists of the estrogen receptor alpha (ER-alpha) signaling pathway using the BG1 cell line (AID 743080; calls by dose curve;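 also: BG1 cells stimulated with 17beta-estradiol alongside compound; nearly all actives have a fitted effect of over 25% in size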; also: potency is read from the fitted curve at half-maximal effect); conditions: BG1Luc4E2 ERE-luciferase antagonist mode, luminescence; series mostly up to 70.3 µM
In short: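 Endogenous full-length ER-alpha in BG1-Luc-4E2 cells drives a stably integrated 4×ERE luciferase gene; compounds were tested against 17beta-estradiol over 21.5 h, with luminescence and multiplexed viability fluorescence recorded.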

Aromatase (Homo sapiens) = Aromatase (Homo sapiens) (UniProt P11511); test: qHTS assay to identify aromatase inhibitors (AID 743083); conditions: MCF-7 aro ERE, testosterone-driven ERE luciferase, 24 h; series mostly up to 70.3 µM; also: nearly all actives have a fitted effect of over 55% in size; also: potency is read from the fitted curve at half-maximal effect
[15] = target: Estrogen receptor (Homo sapiens) (UniProt P03372); test: qHTS assay to identify small molecule agonists of the estrogen receptor alpha (ER-alpha) signaling pathway using the BG1 cell line (AID 743079); conditions: BG1Luc4E2 cells, ERE-luciferase agonist, 22 h; series mostly up to 70.3 µM; also: nearly all actives have a fitted effect of over 20% in size; also: potency is read from the fitted curve at half-maximal effect

Sequence of Estrogen receptor (Homo sapiens) (P03372 whole entry, looked up): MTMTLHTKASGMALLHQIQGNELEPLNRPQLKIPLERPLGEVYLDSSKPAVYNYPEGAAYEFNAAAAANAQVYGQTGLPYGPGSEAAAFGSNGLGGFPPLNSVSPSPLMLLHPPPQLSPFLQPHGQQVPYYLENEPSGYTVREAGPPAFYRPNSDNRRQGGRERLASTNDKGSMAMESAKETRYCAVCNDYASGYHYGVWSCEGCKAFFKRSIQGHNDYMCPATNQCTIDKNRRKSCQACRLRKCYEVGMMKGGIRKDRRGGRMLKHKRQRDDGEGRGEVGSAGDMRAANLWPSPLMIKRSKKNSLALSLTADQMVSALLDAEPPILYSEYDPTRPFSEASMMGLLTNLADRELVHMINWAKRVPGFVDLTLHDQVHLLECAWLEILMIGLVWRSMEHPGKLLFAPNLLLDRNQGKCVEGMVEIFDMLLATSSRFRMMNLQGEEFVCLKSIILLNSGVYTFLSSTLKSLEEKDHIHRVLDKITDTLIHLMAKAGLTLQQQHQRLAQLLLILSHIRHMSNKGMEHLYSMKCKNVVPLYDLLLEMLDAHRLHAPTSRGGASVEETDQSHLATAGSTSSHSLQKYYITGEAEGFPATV
Sequence of Aromatase (Homo sapiens) (P11511 whole entry, looked up): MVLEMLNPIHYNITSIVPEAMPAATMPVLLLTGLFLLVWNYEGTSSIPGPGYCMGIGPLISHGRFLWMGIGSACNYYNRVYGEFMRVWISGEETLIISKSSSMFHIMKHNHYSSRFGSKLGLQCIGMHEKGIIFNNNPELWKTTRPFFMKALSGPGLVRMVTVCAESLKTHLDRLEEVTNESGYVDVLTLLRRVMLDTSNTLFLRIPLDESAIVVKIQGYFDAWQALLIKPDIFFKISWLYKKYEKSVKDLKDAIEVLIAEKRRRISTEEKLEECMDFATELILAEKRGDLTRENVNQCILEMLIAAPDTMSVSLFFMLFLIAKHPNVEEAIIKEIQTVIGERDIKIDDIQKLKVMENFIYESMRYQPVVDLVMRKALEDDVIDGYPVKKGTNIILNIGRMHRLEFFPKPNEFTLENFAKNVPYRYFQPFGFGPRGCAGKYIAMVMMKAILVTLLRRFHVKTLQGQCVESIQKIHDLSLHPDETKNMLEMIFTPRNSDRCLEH

SMILES | Potency [1] | Potency [2] | Potency [3] | Potency [4] | Potency [5] | Potency [6] | Potency [7] | Potency [8] | outcome [9] | Potency [10] | Potency [11] | Potency [12] | Potency [13] | Potency [14] | Potency (Aromatase (Homo sapiens)) | Potency [15]
Cc1cc(-n2nc3ccc(Cl)cc3n2)c(O)c(C(C)(C)C)c1 | inactive | inactive | inactive | inactive | inactive | inactive | inactive | inactive | inactive | inactive | inactive |  |  |  |  | 
CCc1ccc(Br)cc1 | inactive | inactive | inactive | inactive | inactive | inactive | inactive |  | inactive | inactive | inactive | inactive | inactive | inactive | inactive | 
O=C(Oc1ccccc1)Oc1ccccc1 | inactive | inactive | inactive | inactive | inactive | inactive | inactive |  | inactive | inactive | inactive | inactive | inactive | inactive | inactive | inactive
CCCCCCCCCCCCOCCOCCOCCOCCOCCOCCOCCOCCOCCO | 23.9 µM (active) | 2.98 µM (active) | 5.96 µM (active) | 5.96 µM (active) | inactive | 8.41 µM (active) | 9.44 µM (active) | 8.41 µM (active) |  | 10.7 µM (active) | 23.7 µM (active) |  | inactive | 5.96 µM (active) | 10.6 µM (active) | 
CN1CCC[C@@H]1CCO[C@](C)(c1ccccc1)c1ccc(Cl)cc1 | inactive | 9.44 µM (active) | 10.6 µM (active) | 21.1 µM (active) | inactive | inactive | 23.7 µM (active) | 26.6 µM (active) |  | inactive | inactive |  |  |  |  | 
c1ccc(C(O[C@@H]2CCCN(CCc3ccc4c(c3)OCO4)C2)c2ccccc2)cc1 | inactive | 38.6 µM (active) | 30.6 µM (active) | 30.6 µM (active) | inactive | inactive | 24.3 µM (active) | 30.6 µM (active) |  |  | inactive | inactive | inactive |  |  | 
O=[N+]([O-])c1cccc(C(F)(F)F)c1 | inactive | inactive | inactive | inactive | inactive | inactive | inactive |  | inactive | inactive | inactive | inactive | inactive | inactive | inactive | inactive
CCOC(=O)c1ccc(C2CCC(NC[C@H](O)COc3ccc(O)c(NS(C)(=O)=O)c3)CC2)cc1 (some centres not stated) | inactive | 0.356 µM (active) | 0.1 µM (active) | 0.113 µM (active) | 45.2 µM (active) | inactive | 39.9 µM (active) |  |  |  | inactive |  |  |  |  | 
NC[C@H]1O[C@H](O[C@H]2[C@H](O[C@@H]3O[C@H](CO)[C@@H](O)[C@H]3O)C(O)[C@H](N)C[C@@H]2N)[C@H](N)[C@@H](O)[C@@H]1O (some centres not stated) | inactive | inactive | inactive | inactive | inactive | inactive | inactive | inactive | inactive | inactive | inactive |  |  |  | inactive | 
C=C(CC)C(=O)c1ccc(OCC(=O)O)c(Cl)c1Cl | inactive | 18.8 µM (active) and 43 µM (active) | 26.6 µM (active) and 48.2 µM (active) | 29.8 µM (active) and 48.2 µM (active) | inactive | 54.1 µM (active) | 68.1 µM (active) | 26.6 µM (active) and 54.1 µM (active) | inactive | inactive | inactive |  | inactive and 68.7 µM [fluorescent] (active) |  | inactive | inactive
O=C1CCc2ccc(OCCCCN3CCN(c4cccc(Cl)c4Cl)CC3)cc2N1 | inactive | 5.96 µM (active) | 5.31 µM (active) | 6.68 µM (active) | inactive | inactive | 11.9 µM (active) | 11.9 µM (active) |  | 23.9 µM (active) |  |  |  |  | inactive | 
O=[N+]([O-])c1ccc(F)c(Cl)c1 | inactive | inactive | inactive | inactive | inactive | inactive | inactive |  | inactive | inactive | inactive |  |  |  | inactive | 
Cc1ccc(C(C)C)cc2c(C)ccc1-2 | inactive | inactive | inactive | inactive | inactive |  | inactive | inactive | inactive | inactive | inactive | inactive | inactive | inactive | inactive | inactive
C#C[C@]1(O)CC[C@H]2[C@@H]3[C@H](C)CC4=C(CCC(=O)C4)[C@H]3CC[C@@]21C | inactive | 10.6 µM (active) | 29.8 µM (active) | 21.1 µM (active) | inactive | inactive |  | 26.6 µM (active) |  | inactive | inactive |  | 0.0134 µM [inconclusive] (active) | inactive | inactive | 0.0038 µM (active)
